Assay results from PubChem BioAssay AID1159580 (chemical genetic matrix, 2015).
“And” between values parts separate entries of the source, which are not always exact repeats. Identical values can stand only once. The campaign covered roughly 5,500 compounds. About 2,000 (36%) were called active. About 18% were inconclusive and are not listed. Rule as the data show it: active = normalized growth mostly below about 0.91 (no sharp cut-off); inconclusive = no clear call, values can overlap the other calls; inactive = mostly above about 0.92. Some of the results follow. Some compounds were tested as several samples or in several runs, with calls that do not always agree.

Experiment: chemical genetic growth profiling, strain panel (AID 1159580);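 also: tested at 20 µM; growth read once vehicle control cultures reached saturation at 30 °C; 1 = growth at the plate median or of vehicle wells; lower values mean less growth of the strain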
Settings: S. cerevisiae deletion strains, growth OD

Measured: normalized growth

O=c1c2ccccc2[se]n1-c1ccccc1
0.0595 (active) and 0.975 (inactive): locus YGR078C, strain PAC10, stronger effect = lower value
0.0625 (active) and 0.862 (inactive): locus YGR229C, strain SMI1, stronger effect = lower value
active: locus YAL021C, strain ccr4, stronger effect = lower value 0.0697 | locus YAL026C, strain drs2, stronger effect = lower value 0.0626 | locus YAL030W, strain snc1, stronger effect = lower value 0.057 | locus YBL061C, strain skt5, stronger effect = lower value 0.0616 | locus YBR009C, strain hhf1, stronger effect = lower value 0.067 | locus YBR021W, strain FUR4, stronger effect = lower value 0.0951 | locus YBR023C, strain chs3, stronger effect = lower value 0.0842 | locus YBR231C, strain swc5, stronger effect = lower value 0.129 | locus YBR279W, strain paf1, stronger effect = lower value 0.0647 | locus YCL011C, strain gbp2, stronger effect = lower value 0.057 | locus YCL016C, strain dcc1, stronger effect = lower value 0.102 | locus YCL029C, strain bik1, stronger effect = lower value 0.873 | locus YCL061C, strain MRC1, stronger effect = lower value 0.0738 | locus YCL069W, strain vba3, stronger effect = lower value 0.0606 | locus YCR088W, strain abp1, stronger effect = lower value 0.0595 | locus YDL005C, strain med2, stronger effect = lower value 0.071 | locus YDL035C, strain GPR1, stronger effect = lower value 0.0537 | locus YDL040C, strain nat1, stronger effect = lower value 0.909 | locus YDL074C, strain BRE1, stronger effect = lower value 0.0969 | locus YDL101C, strain DUN1, stronger effect = lower value 0.869 | locus YDL134C, strain PPH21, stronger effect = lower value 0.0461 | locus YDL192W, strain arf1, stronger effect = lower value 0.0608 | locus YDR001C, strain nth1, stronger effect = lower value 0.0663 | locus YDR069C, strain doa4, stronger effect = lower value 0.0621 | locus YDR101C, strain arx1, stronger effect = lower value 0.437 | locus YDR137W, strain rgp1, stronger effect = lower value 0.754 | locus YDR159W, strain sac3, stronger effect = lower value 0.854 | locus YDR162C, strain NBP2, stronger effect = lower value 0.054 | locus YDR195W, strain ref2 1.46 [resistant] | locus YDR297W, strain sur2, stronger effect = lower value 0.06 | locus YDR318W, strain mcm21, stronger effect = lower value 0.0683 | locus YDR334W, strain swr1, stronger effect = lower value 0.0625 | locus YDR335W, strain msn5, stronger effect = lower value 0.574 | locus YDR388W, stronger effect = lower value 0.0602 | locus YDR392W, strain spt3, stronger effect = lower value 0.0762 | locus YDR502C, strain sam2, stronger effect = lower value 0.0635 | locus YEL003W, strain gim4, stronger effect = lower value 0.106 | locus YEL037C, strain rad23, stronger effect = lower value 0.0632 | locus YEL061C, strain CIN8 (second series), stronger effect = lower value 0.0621 | locus YEL061C, strain CIN8, stronger effect = lower value 0.0485 | locus YER015W, strain faa2, stronger effect = lower value 0.0679 | locus YER016W, strain bim1, stronger effect = lower value 0.147 | locus YER110C, stronger effect = lower value 0.0784 | locus YER155C, strain BEM2 (second series), stronger effect = lower value 0.0943 | locus YER155C, strain BEM2, stronger effect = lower value 0.0677 | locus YER167W, strain BCK2, stronger effect = lower value 0.0545 | locus YFR010W, strain ubp6, stronger effect = lower value 0.07 | locus YGL078C, strain dbp3, stronger effect = lower value 0.0555 | locus YGL086W, strain mad1, stronger effect = lower value 0.062 | locus YGL167C, strain pmr1, stronger effect = lower value 0.0891 | locus YGL173C, strain kem1, stronger effect = lower value 0.0711 | locus YGL227W, strain vid30, stronger effect = lower value 0.0629 | locus YGL240W, strain doc1, stronger effect = lower value 0.0921 | locus YGL248W, strain PDE1, stronger effect = lower value 0.0477 | locus YGL253W, strain hxk2, stronger effect = lower value 0.0553 | locus YGR135W, strain pre9, stronger effect = lower value 0.0669 | locus YGR252W, strain gcn5, stronger effect = lower value 0.162 | locus YHR013C, strain ard1, stronger effect = lower value 0.11 | locus YHR027C, strain rpn1, stronger effect = lower value 0.0642 | locus YHR030C, strain SLT2, stronger effect = lower value 0.0507 and 0.0959 | locus YHR079C, strain IRE1 (second series), stronger effect = lower value 0.65 | locus YHR079C, strain IRE1, stronger effect = lower value 0.12 | locus YHR094C, strain hxt1, stronger effect = lower value 0.0617 | locus YHR129C, strain ARP1, stronger effect = lower value 0.0594 | locus YHR142W, strain chs7, stronger effect = lower value 0.0813 | locus YHR200W, strain rpn10, stronger effect = lower value 0.0601 | locus YIL066C, strain RNR3, stronger effect = lower value 0.0543 | locus YIL073C, strain SPO22, stronger effect = lower value 0.114 | locus YIL125W, strain kgd1, stronger effect = lower value 0.0566 | locus YIR030C, strain dcg1, stronger effect = lower value 0.0629 | locus YJL092W, strain hpr5, stronger effect = lower value 0.0617 | locus YJL095W, strain BCK1 (second series), stronger effect = lower value 0.0731 | locus YJL095W, strain BCK1, stronger effect = lower value 0.12 and 0.111 | locus YJL115W, strain asf1, stronger effect = lower value 0.0858 | locus YJL129C, strain trk1, stronger effect = lower value 0.769 | locus YJL134W, strain LCB3, stronger effect = lower value 0.0503 | locus YJL154C, strain vps35, stronger effect = lower value 0.0602 | locus YJL164C, strain tpk1, stronger effect = lower value 0.0617 | locus YJL166W, strain qcr8, stronger effect = lower value 0.0635 | locus YJL168C, strain set2, stronger effect = lower value 0.0616 | locus YJR043C, strain POL32, stronger effect = lower value 0.0678
0.0627 (active) and 0.948 (inactive): locus YAL013W, strain DEP1, stronger effect = lower value
inactive: locus YAL040C, strain CLN3, stronger effect = lower value 0.981 | locus YBR171W, strain sec66, stronger effect = lower value 0.927 | locus YBR229C, strain ROT2, stronger effect = lower value 1.02 | locus YCL061C, strain MRC1 (second series), stronger effect = lower value 0.952 | locus YDL185W, strain tfp1, stronger effect = lower value 0.999 | locus YDR363W, strain ESC2, stronger effect = lower value 0.988 | locus YER002W, strain NOP16, stronger effect = lower value 0.999 | locus YER111C, strain swi4, stronger effect = lower value 0.937 | locus YJL187C, strain SWE1 (second series), stronger effect = lower value 0.907 | locus YJR066W, strain TOR1, stronger effect = lower value 0.883
0.0598 (active) and 0.956 (inactive): locus YDR150W, strain NUM1, stronger effect = lower value
